Compound activity as filed in PubChem BioAssay.
This is one part of a sample in which hits are shown more often than they occur.
D1 allo mod = D1 CRE-luciferase signal change, two-sided – cell-based, HEK293 D1, dopamine EC30, D1 allosteric modulator project, primary screen; AID 641, 2007; dopamine EC30 potentiation; actives deviate in either direction; B-score at 10 µM; actives 5.9% (n = 58,000);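 active = luminescence count or its row- and column-corrected plate score outside the 99.7% band of the plate's sample wells, on either side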
PLAP act = PLAP enzyme activators, biochemical, luminescence, HTS; activation fold at 20 µM; actives 1.2% (n = 96,000); purified PLAP enzyme, luminescent substrate read-out; active compounds read high; in the data active = activation fold above about 2
HePTP inhibitor = inhibitors of human HePTP phosphatase, primary screen, biochemical, absorbance, leukemia target; actives 0.64% (n = 110,000); recombinant HePTP phosphatase activity, OD absorbance; inhibition, % at 20 µM; Tyrosine-protein phosphatase non-receptor type 7 (Homo sapiens), P35236; in the data active = inhibition above about 50%;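 note: plate controls were vehicle for no effect and reference inhibitor for full effect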
Target sequence (P35236 whole entry, looked up): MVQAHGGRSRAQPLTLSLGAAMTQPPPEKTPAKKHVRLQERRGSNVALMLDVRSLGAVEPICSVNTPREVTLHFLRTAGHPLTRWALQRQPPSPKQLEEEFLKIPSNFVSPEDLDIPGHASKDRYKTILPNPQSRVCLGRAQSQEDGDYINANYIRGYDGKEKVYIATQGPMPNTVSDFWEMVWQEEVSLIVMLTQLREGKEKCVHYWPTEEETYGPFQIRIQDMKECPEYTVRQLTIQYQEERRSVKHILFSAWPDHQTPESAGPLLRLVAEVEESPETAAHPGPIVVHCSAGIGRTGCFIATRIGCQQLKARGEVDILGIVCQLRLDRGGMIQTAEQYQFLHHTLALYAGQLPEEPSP
DAT uptake mod = changed hDAT dopamine uptake under cocaine IC80, either direction, primary screen, cocaine antagonist project, cell-based, LLC-PK1 hDAT, [14C]-dopamine uptake, MLSMR | Sodium-dependent dopamine transporter (Homo sapiens), Q01959 | actives 1.3% (n = 110,000) | LLC-PK1 hDAT cells, [14C]-dopamine uptake with cocaine IC80; actives deviate in either direction | B-score at 10 µM | AID 449768, 2010;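 active = Z score or B-score, a plate-position-corrected score, falls beyond the plate's 99.7% confidence bounds, in either direction; inactive = both scores lie inside the 99.7% bounds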;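 note: scored against the spread of the other compound wells on the same plate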
TNAP act mid DEA = human TNAP enzyme activators, primary screen, biochemical, luminescent, intermediate phosphate acceptor level. Alkaline phosphatase, tissue-nonspecific isozyme (Homo sapiens), P05186. purified TNAP, CDP-star luminescence, 100 mM DEA, 30 min; active compounds read high; scale: 0 levamisole-inhibited, 1 vehicle-only enzyme. activation factor at 20 µM. 64,000 tested, under 10 active. AID 813, 2007;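 active = activation factor of at least 2 at 20 µM, relative to controls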
Candida biofilm = clotrimazole potentiators killing Candida biofilms, primary screen, with clotrimazole, Alamar Blue; C. albicans biofilm + clotrimazole; inhibition, % at 6 µM; actives 0.14% (n = 85,000); AID 834, 2007;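 active = inhibition above 20%; inactive = inhibition below 20%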;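 note: preformed 24 hr biofilms exposed to compound for 48 hr; 0% = biofilm without compound and 100% = blank killed by clotrimazole plus chlorhexidine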
D1 PAM confirm = D1 receptor positive allosteric modulators, retest, confirmation, cell-based, HEK293 D1, CRE-luciferase, duplicate; shares compounds with D1 allo mod; dopamine EC30 potentiation; active compounds read high; luminescence at 10 µM; actives 88% (n = 2,200);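 active = luminescence in either of two replicates above the same-plate mean plus 3 SD of the low-dose dopamine control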
D1 ag no DA = D1 receptor agonism without dopamine, confirmation, mechanism study for D1 allosteric modulator project, cell-based, HEK293 D1, CRE-luciferase, secondary assay 1; actives 0.8% (n = 1,900); shares compounds with D1 allo mod; luminescence, no dopamine; active compounds read high; luminescence at 10 µM; in the data active = luminescence above about 3900
Isoprot counter = counter-screen for D1 modulators: isoproterenol response in HEK293 cells; shares compounds with D1 allo mod; HEK293 D1 CRE-luciferase, isoproterenol EC30 counter-screen; active compounds read high; luminescence at 10 µM; actives 63% (n = 2,200);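 active = luminescence in either replicate above plate mean of wells with a partly effective reference agonist dose plus 3 SD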;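 note: isoproterenol raises cAMP through native beta-adrenoceptor Gs so signal bypasses D1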
The depositor's hits bear a star; . = not tested or not shown.

SMILES | D1 allo mod | PLAP act | HePTP inhibitor | DAT uptake mod | TNAP act mid DEA | Candida biofilm | D1 PAM confirm | D1 ag no DA | Isoprot counter
COc1ccc(S(=O)(=O)N2CCN(c3ccccn3)CC2)cc1OC | 5.34* | 1.1 | 2.2 | 0.524 | 1 | 2.4 | 6880* | . | 2540
CN(C)c1ccc(/C=C2\SC(N3CCN(C4=NC(=O)/C(=C\c5ccc(N(C)C)cc5)S4)CC3)=NC2=O)cc1 | . | . | -8.0 | . | . | . | . | . | .
O=C(c1c(F)cccc1F)N1CCN(c2cc(N3CCCC3)c(F)cc2[N+](=O)[O-])CC1 | . | . | -3.9 | . | . | . | . | . | .
Cc1ccc(-c2nc3cccnc3s2)cc1NS(=O)(=O)c1ccc2c(c1)OCCO2 | . | 1.6 | . | -0.817 | . | 6.7 | . | . | .
CCOCCSc1nc2c(c(=O)[nH]c(=O)n2C)n1CCCc1ccccc1 | 5.59* | 1 | 3.8 | -0.056 | 0.9 | 8.3 | 12256* | 1704 | 3764*
COCCCNC(=O)COc1cccc2ccccc12 | . | . | 1.3 | . | . | . | . | . | .
CCC(=O)n1nc(-c2ccccc2)nc1N | . | 1 | . | -0.668 | . | 5.2 | . | . | .
CCc1nc(N(CC)CC)c2oc3ccccc3c2n1 | 3.15* | . | 7.2 | -0.174 | 0.9 | 5.2 | 3956 | . | 2764
CC1CCN(C(=O)CCCNC(=O)Cn2cnc3sc4c(c3c2=O)CCCC4)CC1 | . | 1.6 | . | . | . | -5.5 | . | . | .
CCOC(=O)c1sc2ccc(S(=O)(=O)N3CCOCC3)cc2c1N | 6.65* | 0.9 | 2.3 | -0.985 | 0.9 | 5.5 | 5484 | . | 2888*
O=C1C(Cl)=C(Nc2ccc3c(c2)OCO3)C(=O)N1c1ccccc1 | . | . | 0.5 | . | . | . | . | . | .
Nc1nc(CSc2ccccn2)nc(Nc2ccccc2)n1 | 3.57* | 0.8 | -0.2 | 1.45 | 0.9 | 7.6 | 10684* | . | 2924*
COc1ccccc1NC(=S)NC(=O)C(C)(C)C | . | 1.1 | . | -0.108 | . | . | . | . | .
Cn1c(=O)c2c(nc(SCCCC#N)n2Cc2ccccc2F)n(C)c1=O | 5.22* | 1.1 | 8.7 | 0.0494 | 0.9 | -6.5 | 15976* | 1696 | 3228
O=C(NCCCN1CCN(c2ccccc2F)CC1)C1CCN(S(=O)(=O)N2CCOCC2)CC1 | 14.4* | 1.5 | 5.6 | -0.234 | 1 | 0.9 | 15768* | 10072* | 11884*
CC(C)CN1CN(S(=O)(=O)c2cccs2)c2nc3ccccc3nc21 | 11.4* | 0.9 | 26.5 | 0.604 | 0.8 | 4.3 | 18664* | 1708 | 3524*
COc1ccc(-c2cc(C(F)(F)F)n3nc(C(=O)N4CCCCC4)cc3n2)cc1 | 5.72* | 0.9 | 3.9 | -0.188 | 1 | . | 8620* | 1528 | 2704
O=C(OCC#CCSc1nnc(-c2ccc(Br)cc2)o1)c1ccco1 | 4.77* | 0.9 | -4.3 | 0.888 | 0.9 | 1.1 | 7080* | 1620 | 2468
COC(=O)c1ccc(Oc2cc(C)nc(-n3nc(C)cc3C)n2)cc1 | 7.78* | 1.3 | 1.5 | -0.646 | 0.9 | . | 18884* | 1876 | 5724*
O=[N+]([O-])c1ccc2nc(SCc3c[nH]c4ccccc34)sc2c1 | . | . | 9.9 | . | . | . | . | . | .
CCOc1ccc2nc(NC(=O)C(NS(=O)(=O)c3cccs3)C(C)C)sc2c1 (stereo not drawn) | -0.416 | 1.6 | -2.0 | 0.579 | 1 | 5.2 | . | . | .
O=C(Nc1cccnc1)c1cnn2c(C(F)F)cc(C3CC3)nc12 | 5.01* | 1 | 4.6 | 0.00828 | 0.8 | 8.9 | 16636* | 1580 | 3600*
CCCCCn1c(SCCc2ccccc2)nc2c1c(=O)[nH]c(=O)n2C | 5.52* | 1 | 4.8 | 0.14 | 1 | 3.4 | 12580* | 1568 | 4052*
Cc1cc(F)ccc1S(=O)(=O)Nc1c(C)n(C)n(-c2ccccc2)c1=O | 4.98* | 1.1 | 1.3 | 0.892 | 0.9 | 3.2 | 5280 | 1740 | 2536
COc1ccc(NC(=O)c2cccs2)cc1OC | 8.05* | 1.1 | 8.9 | -0.13 | 1 | 1.4 | 13868* | 1416 | 3488*
SMILES | D1 allo mod | PLAP act | HePTP inhibitor | DAT uptake mod | TNAP act mid DEA | Candida biofilm | D1 PAM confirm | D1 ag no DA | Isoprot counter
Cc1ccc(S(=O)(=O)c2cc3c(=O)n4cccc(C)c4nc3n(Cc3ccco3)c2=N)cc1C | 1.6 | 1.6 | 3.7 | . | 1 | -4.7 | . | . | .
CN1CCN(c2ccc3c4c(cccc24)C(=O)N(CCO)C3=O)CC1 | . | . | -16.9 | . | . | . | . | . | .
Cc1cc2ncn(C(=O)c3cccc(I)c3)c2cc1C | . | . | -1.4 | . | . | . | . | . | .
CCOc1ccc(Nc2oc(-c3cccs3)nc2C#N)cc1 | 5.84* | 1 | 14.6 | 0.183 | 0.9 | 9.6 | 11044* | 1540 | 3136*
Cc1cc(C)n2cc(CSc3nnc(-c4ccccc4)o3)nc2n1 | 1.09 | 1.5 | 5.7 | 0.523 | 0.9 | 3.5 | . | . | .
Cc1ccc(NC(=O)/C=C/c2cccc([N+](=O)[O-])c2)c(Br)c1 | . | . | -5.7 | . | . | . | . | . | .
CCOC(=O)c1nc(-c2ccccc2)oc1N(C)C | 4.04* | 1 | . | -0.602 | . | 7.9 | 9692* | 1608 | 3216
O=C(N/N=C/c1ccc(Cl)c([N+](=O)[O-])c1)/C(=C\c1ccc2c(c1)OCO2)NC(=O)c1ccccc1 | . | . | -13.8 | . | . | . | . | . | .
N#CCC1c2ccccc2CCN1C(=O)Nc1cccc(Cl)c1 (stereo not drawn) | . | 0.8 | . | -2.14 | . | . | . | . | .
CCCC(=O)Nc1ccc(NC(=O)C2CC2)cn1 | 5.32* | 1.1 | 11.8 | -0.678 | 1 | -4.7 | 5976* | 1712 | 2456
O=C(c1ccc(NC(=O)c2cc(Br)cc(Br)c2O)c(Cl)c1)c1cccs1 | . | . | 5.4 | . | . | . | . | . | .
C=CCn1c2ccccc2c2nnc(SCC(=O)NC(C(=O)OC)C(C)C)nc21 (stereo not drawn) | 4.37* | 1.3 | 11.1 | 0.614 | 0.9 | 8.2 | 7244* | 1452 | 2732
Nc1nc(-c2ccc(Cl)cc2)cc(C(F)(F)F)n1 | 19.2* | 0.8 | -2.7 | -0.00979 | 0.9 | 8.8 | 19568* | 1592 | 3456*
